About 7,900 targets were measured; listed, in parts, are those with a hit and a random draw of the rest. About 0.6% of all pairs of compound and target were hits.
How the values were obtained:
Experiment in all cases: log2 fold change, soluble protein after heating vs DMSO (PISA); higher = thermal stabilisation; K562 cells, 10 uM, 30 min; active = over 0.2 and 3.5 SD of the protein, either way, in both replicates (recomputed)
bafetinib = compound: Cc1ccc(NC(=O)c2ccc(CN3CC[C@H](N(C)C)C3)c(C(F)(F)F)c2)cc1Nc1nccc(-c2cncnc2)n1 [bafetinib]
How it was run: (§1)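 K562 cells at 2×10^6 cells/mL were treated for 30 min with 10 μM compound, and aliquots were heated for 3 min over 48°C-58°C before pooling. Extraction used PBS with 0.5% NP-40 at 4°C, and soluble protein was the supernatant after 21,000xg for 90 min, measured by TMTpro 16plex LC-MS/MS with channel sums equalised. Thermal stability values, relative to control samples and from duplicates, are log2 fold changes.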

[1] = compound: Cc1cccc(CC(=O)N2CCc3c2ccc(-c2cn(C)c4ncnc(N)c24)c3F)n1
How it was run: as §1

nilotinib = compound: Cc1cn(-c2cc(NC(=O)c3ccc(C)c(Nc4nccc(-c5cccnc5)n4)c3)cc(C(F)(F)F)c2)cn1 [nilotinib]
How it was run: as §1

[2] = compound: Cc1nc(Nc2n[nH]c3c2CN(C(=O)N[C@H](CN(C)C)c2ccccc2)C3(C)C)c2sccc2n1
How it was run: as §1

dasatinib = compound: Cc1nc(Nc2ncc(C(=O)Nc3c(C)cccc3Cl)s2)cc(N2CCN(CCO)CC2)n1 [dasatinib]
How it was run: as §1

[3] = compound: Cc1ncc(-c2ccnc(Nc3ccc(S(C)(=O)=O)cc3)n2)n1C(C)C
How it was run: as §1

[4] = compound: Cn1cc(-c2ccc3c(c2)CCN3C(=O)Cc2cccc(C(F)(F)F)c2)c2c(N)ncnc21
How it was run: as §1

[5] = compound: Cn1cc(-c2ccc3nnc(C(F)(F)c4ccc5ncccc5c4)n3n2)cn1
How it was run: as §1

tipifarnib = compound: Cn1cncc1[C@@](N)(c1ccc(Cl)cc1)c1ccc2c(c1)c(-c1cccc(Cl)c1)cc(=O)n2C [tipifarnib]
How it was run: as §1

mubritinib = compound: FC(F)(F)c1ccc(/C=C/c2nc(COc3ccc(CCCCn4ccnn4)cc3)co2)cc1 [mubritinib]
How it was run: as §1

Measured: log2 fold change

PMPCB (UniProt O75439)
active: tipifarnib 0.269
inactive: bafetinib 0.035 | [1] 0.025 | nilotinib -0.054 | [2] 0.089 | dasatinib 0.098 | [3] -0.04 | [4] 0.105 | [5] 0.046 | mubritinib 0.053

PSMD9 (UniProt O00233)
inactive: bafetinib -0.038 | [1] 0.199 | nilotinib -0.011 | [2] 0.016 | dasatinib 0.037 | [3] 0.008 | [4] 0.018 | [5] 0.034 | tipifarnib 0.04 | mubritinib 0.009

PHKG2 (UniProt P15735)
active: [2] 0.321
inactive: bafetinib -0.047 | [1] 0.044 | nilotinib -0.177 | dasatinib -0.306 | [3] 0.011 | [4] -0.024 | [5] -0.017 | tipifarnib -0.046 | mubritinib -0.127

PIP4K2B (UniProt P78356)
inactive: bafetinib 0.258 | [1] 0.011 | nilotinib 0.085 | [2] 0.05 | dasatinib 0.139 | [4] 0.055 | [5] 0.172 | tipifarnib -0.03 | mubritinib -0.083
active: [3] 0.538

PMVK (UniProt Q15126)
inactive: bafetinib 0.057 | [1] -0.203 | nilotinib -0.214 | [2] -0.064 | dasatinib -0.308 | [3] -0.139 | [4] -0.098 | mubritinib -0.025

PITRM1 isoform 2 (UniProt Q5JRX3)
Sequence of UniProt Q5JRX3 (Q5JRX3 whole entry, looked up): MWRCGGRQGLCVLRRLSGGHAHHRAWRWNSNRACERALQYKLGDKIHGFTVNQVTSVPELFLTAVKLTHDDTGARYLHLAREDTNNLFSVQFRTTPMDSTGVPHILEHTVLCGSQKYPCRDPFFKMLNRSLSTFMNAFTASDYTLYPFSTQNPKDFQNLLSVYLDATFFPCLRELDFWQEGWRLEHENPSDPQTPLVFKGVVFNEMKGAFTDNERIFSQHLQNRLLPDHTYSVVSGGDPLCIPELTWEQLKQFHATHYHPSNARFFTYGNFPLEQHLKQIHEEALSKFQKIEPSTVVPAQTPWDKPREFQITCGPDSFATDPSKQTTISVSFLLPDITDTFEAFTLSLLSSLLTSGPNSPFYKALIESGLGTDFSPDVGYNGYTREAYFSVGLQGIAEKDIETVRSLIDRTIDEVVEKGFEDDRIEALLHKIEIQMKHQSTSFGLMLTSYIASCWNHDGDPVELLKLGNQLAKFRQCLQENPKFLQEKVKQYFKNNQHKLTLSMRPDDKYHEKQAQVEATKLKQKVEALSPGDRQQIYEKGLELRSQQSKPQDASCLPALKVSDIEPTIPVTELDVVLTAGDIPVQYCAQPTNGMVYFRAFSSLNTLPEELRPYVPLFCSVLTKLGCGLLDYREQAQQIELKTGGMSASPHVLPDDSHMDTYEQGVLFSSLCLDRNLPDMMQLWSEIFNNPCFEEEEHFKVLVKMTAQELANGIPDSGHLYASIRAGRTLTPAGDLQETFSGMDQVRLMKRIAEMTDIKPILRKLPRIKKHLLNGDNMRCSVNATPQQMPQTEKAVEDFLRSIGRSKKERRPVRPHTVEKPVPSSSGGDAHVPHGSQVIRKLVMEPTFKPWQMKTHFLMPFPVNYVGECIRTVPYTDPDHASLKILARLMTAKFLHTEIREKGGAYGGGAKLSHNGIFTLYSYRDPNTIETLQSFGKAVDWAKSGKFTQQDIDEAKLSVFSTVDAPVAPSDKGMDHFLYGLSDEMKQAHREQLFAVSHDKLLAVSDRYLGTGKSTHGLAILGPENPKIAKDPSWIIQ
inactive: bafetinib -0.052 | [1] -0.039 | nilotinib -0.108 | [2] 0.01 | dasatinib -0.132 | [3] -0.088 | [4] 0.119 | [5] -0.004 | tipifarnib 0.003 | mubritinib 0.005

PTPA (UniProt Q15257)
inactive: bafetinib -0.038 | [1] 0.011 | nilotinib -0.014 | [2] 0.012 | dasatinib -0.014 | [3] -0.002 | [4] 0.034 | [5] 0.03 | tipifarnib 0.013 | mubritinib 0.028

PLCL1 (UniProt Q15111)
Sequence of UniProt Q15111 (Q15111 whole entry, looked up): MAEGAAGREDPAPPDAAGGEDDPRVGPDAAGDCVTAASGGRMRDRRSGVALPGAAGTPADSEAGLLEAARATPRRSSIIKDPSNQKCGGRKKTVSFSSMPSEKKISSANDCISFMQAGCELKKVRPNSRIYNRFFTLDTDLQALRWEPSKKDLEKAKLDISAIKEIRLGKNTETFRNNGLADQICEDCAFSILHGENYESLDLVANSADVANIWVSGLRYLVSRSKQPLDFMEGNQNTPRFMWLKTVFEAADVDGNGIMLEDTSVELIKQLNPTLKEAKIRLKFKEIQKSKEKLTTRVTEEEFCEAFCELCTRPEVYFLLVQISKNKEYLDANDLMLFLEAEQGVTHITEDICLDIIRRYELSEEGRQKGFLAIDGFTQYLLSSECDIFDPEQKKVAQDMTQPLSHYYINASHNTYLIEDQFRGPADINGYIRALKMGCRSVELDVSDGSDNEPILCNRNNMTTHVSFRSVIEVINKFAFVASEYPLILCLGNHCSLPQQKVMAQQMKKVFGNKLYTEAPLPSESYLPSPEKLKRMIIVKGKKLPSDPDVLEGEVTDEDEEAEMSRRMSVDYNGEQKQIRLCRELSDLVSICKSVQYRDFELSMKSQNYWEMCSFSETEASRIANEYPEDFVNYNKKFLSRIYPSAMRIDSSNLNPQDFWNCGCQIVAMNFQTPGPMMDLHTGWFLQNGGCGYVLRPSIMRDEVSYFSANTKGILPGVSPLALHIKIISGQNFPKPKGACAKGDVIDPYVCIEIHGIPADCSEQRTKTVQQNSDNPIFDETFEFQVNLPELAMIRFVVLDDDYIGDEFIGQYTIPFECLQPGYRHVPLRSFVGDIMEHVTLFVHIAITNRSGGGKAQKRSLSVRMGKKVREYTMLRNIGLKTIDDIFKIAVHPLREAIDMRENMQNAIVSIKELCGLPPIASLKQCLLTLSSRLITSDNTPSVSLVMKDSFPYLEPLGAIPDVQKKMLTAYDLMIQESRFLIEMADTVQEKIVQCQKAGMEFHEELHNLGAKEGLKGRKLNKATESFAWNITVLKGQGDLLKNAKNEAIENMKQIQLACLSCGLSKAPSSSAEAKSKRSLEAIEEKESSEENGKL
inactive: bafetinib -0.045 | [1] 0.039 | nilotinib -0.06 | [2] -0.197 | [3] -0.324 | [4] -0.116 | [5] 0.028 | mubritinib -0.018

PTTG1IP (UniProt P53801)
Sequence of UniProt P53801 (P53801 whole entry, looked up): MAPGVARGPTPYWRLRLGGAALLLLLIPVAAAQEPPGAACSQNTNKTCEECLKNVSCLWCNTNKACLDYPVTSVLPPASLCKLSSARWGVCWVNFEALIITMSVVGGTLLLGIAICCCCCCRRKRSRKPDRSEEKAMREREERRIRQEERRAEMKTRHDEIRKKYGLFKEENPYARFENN
inactive: bafetinib -0.105 | [1] -0.053 | nilotinib -0.061 | [2] 0.054 | dasatinib -0.002 | [3] -0.099 | [4] 0.036 | tipifarnib 0.036 | mubritinib -0.012

PTPA (UniProt A6PVN8)
inactive: bafetinib -0.122 | [1] -0.084 | nilotinib -0.134 | [2] 0.008 | dasatinib 0.075 | [3] 0.013 | [4] -0.075 | [5] 0.05 | tipifarnib 0.232 | mubritinib 0.114

PCK2 (UniProt Q16822)
Sequence of UniProt Q16822 (Q16822 whole entry, looked up): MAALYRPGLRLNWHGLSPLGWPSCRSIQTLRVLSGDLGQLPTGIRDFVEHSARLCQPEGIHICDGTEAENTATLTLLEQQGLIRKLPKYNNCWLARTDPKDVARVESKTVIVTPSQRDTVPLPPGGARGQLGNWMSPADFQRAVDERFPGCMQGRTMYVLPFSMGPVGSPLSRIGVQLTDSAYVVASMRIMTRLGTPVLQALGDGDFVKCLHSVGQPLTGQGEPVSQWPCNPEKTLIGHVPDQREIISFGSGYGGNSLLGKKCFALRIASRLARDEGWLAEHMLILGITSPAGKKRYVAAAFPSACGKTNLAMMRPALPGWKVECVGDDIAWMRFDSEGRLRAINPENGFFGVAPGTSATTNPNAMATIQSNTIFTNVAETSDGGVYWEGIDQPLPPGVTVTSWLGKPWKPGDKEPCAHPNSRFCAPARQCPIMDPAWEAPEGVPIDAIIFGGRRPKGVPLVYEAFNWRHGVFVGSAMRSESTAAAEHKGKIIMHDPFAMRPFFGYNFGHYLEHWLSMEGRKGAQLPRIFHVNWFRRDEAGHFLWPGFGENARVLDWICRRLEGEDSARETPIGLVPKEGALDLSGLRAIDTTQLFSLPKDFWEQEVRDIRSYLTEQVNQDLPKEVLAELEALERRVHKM
inactive: bafetinib -0.052 | [1] 0.027 | nilotinib -0.05 | [2] 0.027 | dasatinib -0.035 | [3] -0.006 | [4] 0.041 | [5] 0.003 | tipifarnib 0 | mubritinib -0.022

PUM1 isoform 3 (UniProt Q14671)
inactive: bafetinib -0.062 | [1] 0.006 | nilotinib -0.047 | [2] -0.066 | dasatinib -0.044 | [3] -0.014 | [4] 0.01 | [5] 0 | tipifarnib -0.015 | mubritinib 0.007

PRKACB isoform 2 (UniProt P22694)
active: [2] 0.647
inactive: bafetinib -0.06 | [1] 0.04 | nilotinib -0.021 | dasatinib -0.021 | [3] -0.037 | [4] -0.013 | [5] -0.004 | tipifarnib -0.144 | mubritinib 0.051

PTGES3 (UniProt Q15185)
inactive: bafetinib -0.05 | [1] 0.028 | nilotinib -0.044 | [2] -0.089 | dasatinib -0.142 | [3] -0.042 | [4] 0.034 | [5] 0.039 | tipifarnib -0.119 | mubritinib -0.091

PKM isoform 2 (UniProt P14618)
Sequence of UniProt P14618 (P14618 whole entry, looked up): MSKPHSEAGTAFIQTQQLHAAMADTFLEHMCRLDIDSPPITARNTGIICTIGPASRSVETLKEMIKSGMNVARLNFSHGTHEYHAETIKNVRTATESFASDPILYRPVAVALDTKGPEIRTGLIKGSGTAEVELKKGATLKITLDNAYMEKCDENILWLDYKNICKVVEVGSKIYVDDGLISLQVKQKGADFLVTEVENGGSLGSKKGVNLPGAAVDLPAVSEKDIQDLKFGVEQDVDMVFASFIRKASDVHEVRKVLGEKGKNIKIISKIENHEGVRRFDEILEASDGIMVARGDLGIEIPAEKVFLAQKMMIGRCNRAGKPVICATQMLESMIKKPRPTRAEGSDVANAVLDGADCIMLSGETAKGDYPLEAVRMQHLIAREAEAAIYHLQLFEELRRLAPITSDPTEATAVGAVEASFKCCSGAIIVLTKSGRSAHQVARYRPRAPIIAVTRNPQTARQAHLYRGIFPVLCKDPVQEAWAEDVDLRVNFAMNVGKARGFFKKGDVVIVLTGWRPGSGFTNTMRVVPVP
inactive: bafetinib -0.155 | [1] 0.029 | nilotinib 0.121 | [2] -0.104 | dasatinib -0.014 | [3] 0.198 | [5] 0.017 | tipifarnib 0.209 | mubritinib 0.05

POLR3D (UniProt P05423)
inactive: bafetinib -0.052 | [1] 0.044 | nilotinib 0.023 | [2] -0.125 | dasatinib 1.17 | [3] 0.057 | [4] -0.082 | [5] 0.046 | tipifarnib 0.018 | mubritinib -0.072

PDE6D (UniProt O43924)
Sequence of UniProt O43924 (O43924 whole entry, looked up): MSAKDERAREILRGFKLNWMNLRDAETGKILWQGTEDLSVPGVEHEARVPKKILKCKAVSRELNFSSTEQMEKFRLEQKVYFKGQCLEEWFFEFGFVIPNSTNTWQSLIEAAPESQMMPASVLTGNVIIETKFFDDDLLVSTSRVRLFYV
inactive: bafetinib 0.266 | [1] 0.169 | nilotinib 0.191 | [2] -0.238 | dasatinib 0.026 | [3] 0.011 | [4] 0.385 | mubritinib 0.565

PGM3 isoform 4 (UniProt O95394)
Sequence of UniProt O95394 (O95394 whole entry, looked up): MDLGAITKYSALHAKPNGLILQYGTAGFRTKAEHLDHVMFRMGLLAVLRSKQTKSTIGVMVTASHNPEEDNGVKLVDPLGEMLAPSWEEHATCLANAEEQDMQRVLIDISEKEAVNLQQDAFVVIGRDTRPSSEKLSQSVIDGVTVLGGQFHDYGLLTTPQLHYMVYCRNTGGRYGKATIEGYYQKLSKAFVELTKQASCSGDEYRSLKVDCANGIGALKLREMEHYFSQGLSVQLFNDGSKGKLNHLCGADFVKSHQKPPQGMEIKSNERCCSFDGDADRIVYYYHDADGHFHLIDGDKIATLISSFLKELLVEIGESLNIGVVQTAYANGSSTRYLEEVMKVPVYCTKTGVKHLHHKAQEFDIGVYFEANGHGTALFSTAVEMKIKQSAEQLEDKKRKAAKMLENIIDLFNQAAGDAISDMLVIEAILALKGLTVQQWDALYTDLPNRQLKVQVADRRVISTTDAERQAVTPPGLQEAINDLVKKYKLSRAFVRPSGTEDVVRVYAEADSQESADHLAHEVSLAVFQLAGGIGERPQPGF
active: mubritinib 0.293
inactive: bafetinib 0.056 | [1] 0.153 | nilotinib -0.022 | [2] 0.021 | dasatinib -0.145 | [3] -0.003 | [4] 0.106 | [5] 0.02 | tipifarnib -0.079

PIP4K2A (UniProt P48426)
inactive: bafetinib 0.283 | [1] 0.103 | nilotinib 0.077 | [2] 0.065 | dasatinib 0.048 | [4] 0.037 | [5] 0.181 | tipifarnib -0.081 | mubritinib -0.06
active: [3] 0.588

PPP1R12C (UniProt Q9BZL4)
active: [1] 0.612
inactive: bafetinib -0.085 | nilotinib 0.069 | [2] -0.26 | dasatinib -0.065 | [3] -0.213 | [5] -0.018 | tipifarnib -0.219 | mubritinib -0.118

PIGH (UniProt Q14442)
Sequence of UniProt Q14442 (Q14442 whole entry, looked up): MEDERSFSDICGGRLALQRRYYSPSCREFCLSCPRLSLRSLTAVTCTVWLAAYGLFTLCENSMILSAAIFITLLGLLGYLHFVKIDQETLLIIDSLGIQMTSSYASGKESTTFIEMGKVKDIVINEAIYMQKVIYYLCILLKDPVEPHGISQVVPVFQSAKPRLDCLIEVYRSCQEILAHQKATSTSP
inactive: bafetinib -0.037 | [1] -0.01 | dasatinib -0.053 | [4] 0.099 | [5] 0.009 | tipifarnib 0.056 | mubritinib 0.04

PHKA1 (UniProt P46020)
inactive: bafetinib 0.023 | [1] -0.004 | nilotinib -0.233 | [2] -0.021 | dasatinib -0.303 | [3] 0.023 | [4] 0.027 | [5] -0.092 | tipifarnib 0.083 | mubritinib -0.04

PRKAA1 isoform 2 (UniProt Q13131)
Sequence of UniProt Q13131 (Q13131 whole entry, looked up): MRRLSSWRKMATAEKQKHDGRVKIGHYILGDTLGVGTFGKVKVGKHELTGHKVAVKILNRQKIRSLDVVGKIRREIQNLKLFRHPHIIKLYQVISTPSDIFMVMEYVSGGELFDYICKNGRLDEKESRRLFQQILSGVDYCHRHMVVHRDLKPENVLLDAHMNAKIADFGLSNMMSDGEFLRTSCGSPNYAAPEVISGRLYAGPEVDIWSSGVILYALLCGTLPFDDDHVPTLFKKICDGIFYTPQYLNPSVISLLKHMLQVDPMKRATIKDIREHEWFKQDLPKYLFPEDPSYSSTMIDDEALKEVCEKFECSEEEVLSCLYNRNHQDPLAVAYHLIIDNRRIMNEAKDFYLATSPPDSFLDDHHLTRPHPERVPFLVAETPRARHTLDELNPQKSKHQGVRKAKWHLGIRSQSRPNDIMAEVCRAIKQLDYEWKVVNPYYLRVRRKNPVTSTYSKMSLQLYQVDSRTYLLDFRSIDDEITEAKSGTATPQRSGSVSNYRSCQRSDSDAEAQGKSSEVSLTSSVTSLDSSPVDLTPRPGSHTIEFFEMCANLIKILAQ
active: [2] -0.206
inactive: bafetinib -0.096 | [1] 0.035 | nilotinib -0.029 | dasatinib -0.069 | [3] -0.011 | [4] 0.082 | [5] 0.028 | tipifarnib -0.012 | mubritinib -0.012

PIGT (UniProt Q969N2)
inactive: bafetinib -0.042 | [1] 0 | nilotinib -0.029 | [2] 0.046 | dasatinib -0.031 | [3] -0.028 | [4] -0.011 | [5] 0.003 | tipifarnib -0.029 | mubritinib -0.037

PRKAR1B (UniProt P31321)
inactive: bafetinib 0.132 | [1] -0.015 | nilotinib 0.062 | [2] 0.012 | dasatinib -0.013 | [3] 0.097 | [4] 0.018 | [5] 0.126 | tipifarnib 0.147 | mubritinib -0.286

From the supplement of paper PMC10849652
